High-throughput results (PubChem)
A selection: hits, their analogues and other compounds. The true share with any hit is near 21%.
Pf growth 96h: P. falciparum growth inhibition at 96 hours | 320,000 compounds, 6.9% hits | P. falciparum luciferase reporter growth, 96 h | AID 504834 | Potency, µM (titrated, usually from 28.7 µM), actives largely listed as inhibitors
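Parasite growth measured via integrated firefly luciferase reporter in P. falciparum. Infected erythrocytes at 2% hematocrit, 0.05% parasitemia final were treated 96 hours at 37 C under 5% CO2, and luminescence was read.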
Cycloheximide cs: affects cycloheximide protein synthesis inhibition readout, counter-screen; cell reporter, cycloheximide protein synthesis inhibition counterscreen; max response, %; 300,000 compounds, 12% hits; in the data active means max response mostly above about 13%, no sharp cut-off; inactive means mostly below about 14%; further: read at 38.3 µM for the half of the compounds with a filed dose
HCV inhibitor: blocks hepatitis C virus | 340,000 compounds, 3.4% hits | Huh7.5.1 HCVcc-Cre infection, luciferase reporter, 44 h | Potency, µM (titrated, usually from 41.8 µM), most hits filed as inhibitors
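Antiviral activity was scored by luciferase reporter output from cells infected with HCVcc-Cre (~0.5 moi) in presence of compound, 44 h infection period, cells seeded 1,000/well 4 h prior.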
HCMV inh: human cytomegalovirus inhibition. HFF cells, HCMV-luciferase reporter, 72 h; hits give low values. activity change, negative = inhibition, % at 57.5 µM. 410,000 compounds, 4.5% hits. AID 1259415; in the data active means activity change below about -60%; inconclusive means no clear call, values can overlap the other calls; inactive means above about -39%
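After 16 h attachment at 37C, HFF cells received test compound and HCMV-luciferase (1 PFU/cell); reporter luminescence read 72 h later, data normalized against buffer-only and known inhibitor Salinomycin.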
Pf growth 48h: P. falciparum growth inhibition at 48 hours (one generation). P. falciparum luciferase growth in erythrocytes, 48 h. Potency, µM (highest dose often 28.7 µM), most hits filed as inhibitors. 310,000 compounds, 5.9% hits. AID 504832
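Growth was read as firefly luciferase luminescence after a 48 h, 37 C, 5% CO2 exposure of compounds to reporter-bearing P. falciparum cultures (0.1% parasitemia, 2% hematocrit final) in Albumax-supplemented RPMI 1640.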
Shiga inhibitor: Shiga toxin inhibition | AID 2315 | 290,000 compounds, 9.2% hits | inhibition, % at 38.7 µM | Vero cells, Shiga toxin protein synthesis inhibition reporter; in the data active means inhibition mostly above about 28%, no sharp cut-off; inactive means mostly below about 43%
Numbers stand for hits; - = inactive; ? = inconclusive; . = no result given; [ ] = dose if it differs, or a comment. Unless noted, the call rests on the fitted dose curve; in most records, active means well fitted inhibition curve with a large enough effect; inconclusive means small, poorly fitted or top-dose-only effect, or another doubt; inactive means no such curve, though single readings can be large or run the other way.

SMILES | Pf growth 96h | Cycloheximide cs | HCV inhibitor | HCMV inh | Pf growth 48h | Shiga inhibitor
COC(C[C@@H]1O[C@@H]1C(=O)COCc1ccccc1)OC | - | - | - | - | - | -
CC(C)Oc1ccc(S(=O)(=O)N2CCCCC2)cc1NC(=O)C1CCC1 | ? | . | - | - | - | .
COc1ccc(OC)c(/C=N/N(C)c2ccccc2)c1 | . | 36.2 | ? | - | . | -
CC(NC(=O)c1sc2ncccc2c1-n1cccc1)c1ccccc1 (centres undefined) | . | . | . | - | . | .
CCOc1ccc(N2C(=O)CSC2=S)cc1 | 13µM | - | - | - | - | -
CCN(C(=O)CSc1nnc(C)c(=O)[nH]1)c1cccc2ccccc12 | . | . | - | - | . | .
CC(NCc1ccc(S(N)(=O)=O)cc1)C(=O)Nc1ccc([N+](=O)[O-])cc1Cl (centres undefined) | - | - | ? | - | - | -
COc1ccc(CC2(CO)CCN(Cc3cccn3-c3ccccn3)CC2)cc1 | - | - | - | - | ? | -
Cc1cccc2c1[nH]c1nc(N/N=C\c3ccco3)nnc12 | - | - | - | - | - | -
N#Cc1cc(-c2ccccc2)nc(NN)n1 | 10µM | - | - | ? | ? | -
COc1ccc2ccccc2c1CN1CCN(Cc2ccccc2)CC1 | ? | - | - | -75 | - | -
NNc1nc(-c2ccccc2)cc(-c2ccccc2)n1 | - | - | 13µM | - | ? | -
CCn1c(SCC(=O)c2ccc(O)c(O)c2)nnc1-c1ccccc1 | ? | 34 | ? | - | ? | -
COc1ccccc1CN1CCN(Cc2ccc3ccccc3c2)CC1 | - | - | - | - | - | -
Oc1ccccc1N1CCN(CC(O)COC2CCCc3ccccc32)CC1 (centres undefined) | ? | - | - | - | 9.3µM | -
COc1ccc(NC(=O)c2ccc3c(=O)n(-c4ccc(OC)cc4OC)c(=S)[nH]c3c2)cc1 | - | - | ? | - | ? | -
CCN(C(=O)COC(=O)c1cc(-c2ccc(C)o2)nc2ccccc12)C1CCS(=O)(=O)C1 (centres undefined) | - | - | - | - | - | -
N#C/C(=C\c1cccc([N+](=O)[O-])c1)c1ccccn1 | - | 28 | - | - | - | 55
CC(=O)Nc1ccc(NC(=O)c2cc(CN3CCCC3)on2)cc1 | . | . | . | - | . | .
O=C(/C=N\O)NCCCNCc1ccccc1 | 5.9µM | - | - | - | - | -
COc1cc(CN2CCC(C)CC2)ccc1OCc1ccccc1 | ? | - | - | - | - | -
CN(Cc1cc2ccccc2[nH]c1=O)S(C)(=O)=O | - | - | - | - | - | -
O=C(Oc1cccc(C(=S)N2CCCCC2)c1)c1ccccc1 | 7.38µM | - | - | - | - | -
CC[C@]12c3[nH]c4ccccc4c3CCN1C(=O)C(CC(=O)NCCC1=CCCCC1)C[C@@H]2C(=O)N1CCN(C(=O)C2CC2)CC1 (some centres undefined) | . | . | - | - | . | .
C=CCCN(C(C)C(=O)OC)S(=O)(=O)c1ccccc1Br (centres undefined) | . | - | . | . | . | -
SMILES | Pf growth 96h | Cycloheximide cs | HCV inhibitor | HCMV inh | Pf growth 48h | Shiga inhibitor
COCCCNC(=O)C(=O)C1C(=O)Nc2ccccc21 (centres undefined) | - | - | - | - | - | -
Cc1ccc2c(c1)-c1onc(C(=O)N3CCN(c4cc(C)ccc4C)CC3)c1CO2 | . | . | . | - | . | .
C(=C\c1ccccn1)/c1ccncc1 | - | 21 | - | - | - | 78
COc1ccc(-c2cn3cccc(C)c3n2)cc1Br | - | 76 | - | - | - | 150
O=C(NCc1ccc(F)cc1)Nc1nnc([C@H]2C[C@H](O)[C@@H](CO)O2)s1 | . | . | . | - | . | .
CN(C)C(=O)Oc1c(Cl)cc(Cl)c2ccccc12 | - | - | - | -71 | . | -
COc1cc(/C=N/N(C)c2ccccc2)cc(Cl)c1O | . | 37.5 | ? | - | - | -
COc1cc(NC(=O)C2CSC3(C)CCC(=O)N23)c(OC)cc1Cl (centres undefined) | - | . | 10µM | - | ? | .
CC(C)CC(=O)Nc1nc2nc(-c3ccccc3)cc(=O)n2[nH]1 | . | . | . | - | . | .
CCOC(=O)C1CCN(C(=O)c2[nH]c(C(F)(F)F)nc2-c2ccccc2)CC1 | . | . | . | - | . | .
S=C(Nc1ccccc1)c1nc2ccccc2s1 | - | 56 | - | ? | - | 83
Cc1nc2ccccc2c(=O)n1NC(=O)c1ccccc1Cl | - | - | - | - | - | -
COc1ccc(N2CCN(C(c3cc4cc(C)ccc4[nH]c3=O)c3nnnn3Cc3ccccc3)CC2)cc1 (centres undefined) | 3.7µM | - | - | - | . | -
COc1ccc(NC2CCCN(C(=O)c3cc4ncccn4n3)C2)cc1 (centres undefined) | ? | 25 | - | - | - | 36
CCCC(=O)Nc1ccc(NC(=O)c2cccs2)cn1 | . | 19 | - | - | - | 98
COc1ccc(NC(=O)CS(=O)c2cccc(Cl)c2)cc1 (centres undefined) | ? | - | - | - | - | -
O=C(Oc1ccccc1)c1ccccc1 | . | . | - | - | . | .
COc1ccccc1C(=O)Nc1nsc(-c2ccccc2)n1 | - | 49 | - | - | - | 79
CC(C)Oc1ccc(S(=O)(=O)N2CCCCC2)cc1NC(=O)C1CSC2(C)CCC(=O)N12 (centres undefined) | ? | . | - | ? | 12µM | .
Cn1cccc1CNCCc1ccccc1F | 2.6µM | - | - | - | - | -
Brc1ccc(-c2nnc(-c3ccco3)o2)cc1 | - | 47 | ? | - | - | 73
O=c1cc(-c2ccccc2Cl)oc2c([N+](=O)[O-])c(O)cc(O)c12 | - | - | -[8.37 µM] | -72 | - | -
COc1ccc(NC(=O)c2nn(C34CC5CC(CC(C5)C3)C4)cc2[N+](=O)[O-])cc1 | - | - | - | - | 4.65µM | -
COc1ccc(OCCNC(=O)c2ccc(C)cc2)cc1 | 2.9µM | 29 | - | . | - | 56
COc1ccc(-c2onc(C)c2C)cc1S(=O)(=O)NCc1ccc(Br)cc1 | . | . | . | - | . | .
Cc1ccc(N(C)S(=O)(=O)c2cc3c(cc2C)NC(=O)CO3)cc1 | - | - | ? | - | - | -
Cc1cc(C)n2nc(SCC(=O)NC3CCCC(C)C3C)nc2n1 (centres undefined) | - | - | - | ? | - | -
